Compounds with a hit are over-represented: about 14% of the library has one in this group of screens.
LmPK inh – blocks Leishmania mexicana pyruvate kinase activity; 0.37% of 290,000 active; Potency, µM (titrated, usually from 57.5 µM), inactives show at the highest dose activity change, negative = inhibition, hits mostly inhibitors; Q27686; purified LmPK, Kinase-Glo ATP luminescence, 1 h; further: potency means the concentration at half of the fitted maximal effect; on the % scale 0 is the no-effect control and ±100 the full control effect
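0.1 nM LmPK, 0.5 mM PEP, 0.1 mM ADP; 50 mM imidazole pH 7.2, 7 mM MgCl2, 50 mM KCl; 1 h RT. Kinase-Glo luminescence readout, normalized to no-enzyme (full inhibition) and uninhibited wells.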
NS1 function inh – influenza NS1 inhibition | Potency, µM (highest dose often 46.1 µM), for the others: top-dose activity, positive = more growth | 0.4% of 270,000 active; calls by dose curve; further: potency means the concentration at half of the fitted maximal effect; actives are rising curves; nearly all actives have a fitted effect of over 50% in size
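A cell-based growth assay was used: compounds that relieve NS1-induced slow growth of budding yeast raise OD600. Assay medium was yeast nitrogen base with ammonium sulphate and -URA supplement, pH 6.0, with 2% galactose.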
Giardia FBPA inh – blocks Giardia fructose-bisphosphate aldolase activity; A8B2U2; purified Giardia FBPA; Potency, µM (titrated, usually from 59.6 µM), without a hit: at the highest dose activity, negative = inhibition, usual class: inhibitors; 0.71% of 290,000 active; AID 2451; further: potency means the concentration at half of the fitted maximal effect; on the % scale 0 is the no-effect control and ±100 the full control effect; nearly all actives have a fitted effect of over 55% in size
Target sequence (A8B2U2 whole entry, looked up): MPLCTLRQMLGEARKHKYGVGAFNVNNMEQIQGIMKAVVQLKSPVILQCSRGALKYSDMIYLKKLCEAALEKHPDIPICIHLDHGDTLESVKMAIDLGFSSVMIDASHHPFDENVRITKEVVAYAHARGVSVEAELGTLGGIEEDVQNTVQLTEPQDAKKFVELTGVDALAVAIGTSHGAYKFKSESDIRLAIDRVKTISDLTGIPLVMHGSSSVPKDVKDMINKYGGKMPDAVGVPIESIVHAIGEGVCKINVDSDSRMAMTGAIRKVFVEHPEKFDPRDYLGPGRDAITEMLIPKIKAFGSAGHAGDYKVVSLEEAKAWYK
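40 nM FBPA preincubated 10 min at RT with compound (up to 57.5 uM final), then substrate plus GAPDH/TPI/NAD/arsenate coupling and diaphorase/resazurin added. Fluorescence read after 20 min at RT, 525/598 nm.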
CHX counter – counter-screen for Shiga toxin inhibitors: cycloheximide protein synthesis inhibition; cell reporter, cycloheximide protein synthesis inhibition counterscreen; max response, %; 12% of 300,000 active; in the data active means max response mostly above about 13%, no sharp cut-off; inactive means mostly below about 14%; further: read at 38.3 µM for the half of the compounds with a filed dose; 0% is about no effect
Shiga inhibitor – Shiga toxin inhibition. inhibition, % at 38.7 µM. Vero cells, Shiga toxin protein synthesis inhibition reporter. AID 2315. 9.2% of 290,000 active; in the data active means inhibition mostly above about 28%, no sharp cut-off; inactive means mostly below about 43%; further: 0% is about no effect
* marks the source's active call; other numbers are inactive results; u = inconclusive; x = not tested or not shown; [ ] = remark or other dose. Unless noted, the call rests on the fitted dose curve; in most records, active means well fitted curve in the direction sought with a large enough effect; inconclusive means small, poorly fitted or top-dose-only effect, or another doubt; inactive means no such curve, though single readings can be large; an effect the other way counts as inactive or inconclusive.

SMILES | LmPK inh | NS1 function inh | Giardia FBPA inh | CHX counter | Shiga inhibitor
CC(=O)Nc1cccc(NC(=O)Cc2ccc3ccccc3c2)c1 | -8% | 21% | 6% | 13 | 3
CNC(=O)c1ccc(C)c(NC(=O)C2=C(C)OCCS2)c1 | -3% | -1% | -6% | -3 | -15
Cc1nc(NC(=O)c2cnccn2)ccc1Br | -24% | 1% | 7% | 43* | 107*
Cc1ccc(NC(=O)c2nc[nH]c2C(=O)Nc2ccc(C)cc2)cc1 | 1% | 5% | 8% | -3 | -6
Cc1ccc(Nc2ncnc3sccc23)c(C)c1 | 0% | -30% | 10% | 15* | 62*
O=C(N/N=C\c1cn(-c2ccccc2)nc1-c1ccccc1)c1ccc2c(c1)OCO2 | -3% | 3% | 0% | 16* | 23
CCc1ccc(NC(=O)CSc2nc3ccccc3nc2N2CCCCC2)cc1 | -8% | u | -8% | 22* | 14
O=[N+]([O-])c1nn(-c2ccc3c(c2)OCCO3)n(O)c1=NCCC1=CCCCC1 | 2% | -4% | -5% | 25* | 49
OCCCCCN=c1cc(-c2ccccc2)oc2ccc(Cl)cc12 | 2% | -12% | 4% | 45* | 85*
CCOC(=O)C1CCCN(/C=C2\SC(=S)N(CC)C2=O)C1 (centres undefined) | 6% | -5% | 1% | 7.9* | 16
CCc1ccc(NC(=O)Cn2nc(C)n3cccc3c2=O)cc1 | -3% | 3% | x | -8 | 7
CCCc1nnc(NC(=O)CCC(=O)N2CCC(Cc3ccccc3)CC2)s1 | -8% | 4% | x | -6 | -13
CC(C)[C@H](NS(=O)(=O)c1ccccc1)C(=O)OCC(=O)Nc1ccc2c(c1)OCO2 | -1% | -20% | 1% | 7 | -14
O=C(O)CCNc1ccccc1C(=O)O | x | -2% | x | x | x
CCOc1ccc(C(=O)Nc2ccc3c(c2)OCO3)cc1OCC | -5% | 4% | -3% | 0 | 12
COc1ccc(N/C=C\C(=O)c2ccc(Br)cc2)cc1OC | -1% | -12% | 1% | 28* | 27
CCOCCOC(=O)Cn1cnc2scc(-c3ccc(C)cc3)c2c1=O | -4% | 13% | 4% | -2 | -10
CC(Sc1nnc2ccccn12)C(=O)NCc1ccc2c(c1)OCO2 (centres undefined) | -1%[11.5 µM] | x | 2% | -4 | -10
N#Cc1ccsc1NC(=O)CCN1CCN(C(c2ccccc2)c2ccccc2)CC1 | -8% | -18% | 8% | -3 | -10
Cc1cc2ccccn2c1C(=O)c1ccc(Cl)cc1 | -3% | -66% | x | 21 | 41
CCCn1c(SCC(=O)N2CCOCC2)nnc1-c1ccncc1 | -3% | 3% | 4% | -5 | -8
COc1ccc2[nH]c(=O)c(CNc3ccccc3)cc2c1 | -3% | 13% | u | 43* | 73*
Clc1cccc(CN2CCCCCC2)c1Cl | 1% | 0% | u | -3 | 3
CC1CN(C(=O)c2ccc(OC3CCN(Cc4ccccn4)CC3)cc2)CCN1C (centres undefined) | 2% | -5% | -7% | -1 | -10
CN(C)c1ccnc(Oc2ccc(Cl)cc2)c1C#N | 1% | -16% | -7% | 69* | 127*
SMILES | LmPK inh | NS1 function inh | Giardia FBPA inh | CHX counter | Shiga inhibitor
O=C(Cc1c[nH]c2ccccc12)N1CCc2ccccc21 | -4% | -5% | -15% | 30* | 87*
NC(=O)c1ccc(CN2CCc3ccccc3C2)cc1 | 0% | 11% | -9% | -3 | -10
Clc1ccccc1C(Nc1ncccn1)Nc1ncccn1 | x | -8% | x | x | x
Cc1cccc(N2CCN(S(=O)(=O)c3c(C)noc3/C=C/N(C)C)CC2)c1C | -3% | 18% | -14% | -3 | -3
COc1ccc(C2=NOC(C(=O)Nc3ccc4c(c3)OCO4)C2)cc1OC (centres undefined) | -2%[11.5 µM] | x | -29% | 28* | 89*
O=C(NCC1CCCN(C(=O)c2cccnc2)C1)c1ccc(-c2ccccc2)cc1 (centres undefined) | 6% | -3% | -6% | 7 | 4
Cc1ccc(Nc2nc3ccccc3n3cnnc23)c(Cl)c1 | 3% | -3% | 6% | 5 | 7
CN(C)CCCc1c[nH]c2ccccc12 | x | 2% | x | x | x
O=C(CN1CCOCC1)Nc1ccc(-c2nc3ccccc3[nH]2)cc1 | -1% | 0% | -2% | 27* | 76*
O=[N+]([O-])c1ccc(O)c2ncccc12 | -1% | -39% | 20µM* | -2 | -4
O=C(OCc1nc2ccccc2s1)C1CCN(C2=NS(=O)(=O)c3ccccc32)CC1 | 7% | -1% | 1% | 61* | 60*
